Data published in PubChem BioAssay (Tox21).
Inconclusive results are not listed. Entries that show only a call come without a potency. Activity calls are given as the source filed them. Calls follow the shape of the dose curve; as a rule, active = well fitted inhibition curve with a large enough effect in the repeat runs; inconclusive = weak or mixed curves; inactive = no such curve, though single readings can be large or run the other way.
Potency is read from the fitted curve at half-maximal effect.

Assay: qHTS assay to identify small molecule antagonists of the thyroid receptor (TR) signaling pathway (AID 743065); also: nearly all actives have a fitted effect of over 55% in size
Details: GH3.TRE-Luc, T3-stimulated luciferase inhibition, 23.5 h; series mostly up to 70.3 µM
Excerpt: U.S. Tox21 Program National Center for Advancing Translational Sciences [NCATS] NIH Chemical Genomics Center [NCGC] U.S. Environmental Protection Agency [EPA] National Institutes of Environmental Health Sciences [NIEHS] National Toxicology Program [NTP] U.S. Food and Drug Administration [FDA] Tox21 Assay Overview: Thyroid receptor (TR), a nuclear hormone receptor, plays an important role in development, proliferation, differentiation, metabolism, brain function, and cardiovascular system. […] To profile the Tox21 10K compound library in TR signaling, a cell-based GH3-TRE-Luc assay (GH3.TRE-Luc cell line, developed by the laboratory of Dr. Albertinka J. Murk, Wageningen University) was used to measure the inhibition of TR. GH3 (rat pituitary tumor) cells stably expressing a TR activity sensor consisting of two TR response elements and a luciferase reporter gene.
Tox21 Assay Protocol Summary: GH3.TRE-Luc cells were dispensed at 1500 cells/4 uL/well into 1536-well white solid bottom plates using a Multidrop Combi dispenser (Thermo Fisher Scientific Inc., Waltham, MA). After the assay plates were incubated at 37 C for 4 hours, 23 nL of library compound or DMSO controls was transferred to the assay plates by a pintool station (Kalypsys, San Diego, CA), followed by addition of 1 ul of T3 (1 nM, final concentration in the wells) to stimulate TR transactivation. The assay plates were incubated at 37 C for 23.5 h, and then 1 uL of CellTiter-Fluor reagent (Promega, Madision, WI) of measuring cytotoxicity was added to each well using a Bioraptr Flying Reagent Dispenser (FRD) workstation (Beckman Coulter, Indianapolis, IN, USA). The plates were incubated at 37 C and 5% CO2 for additional 30 min, and fluorescence intensity was measured by a ViewLux plate reader (PerkinElmer, Shelton, CT). For measuring luciferase reporter gene activity, 4 uL of ONE-Glo Luciferase Assay reagent (Promega) was added to each well using a Bioraptr FRD (Beckman Coulter), followed by 30 min incubation at room temperature. The luminescence intensity of plates was recorded by a ViewLux plate reader (PerkinElmer, Shelton, CT).
In the case of `Cc1nnc2n1-c1ccc(Cl)cc1C(c1ccccc1)=NC2`, the Potency is reported as 26.6 µM (active). In the case of `CCOC(=O)C1(c2ccccc2)CCCN(C)CC1` (stereo not given), the Potency is reported as “inactive”. For `C#CC(C)(O)CC` (stereo not given), the Potency was “inactive”. With `O=C1CCCCC1CN1CCCCC1` (stereo not given) the Potency was “inactive”. For `CCC(=O)O[C@]1(c2ccccc2)CCN(C)C[C@H]1C`, the Potency was “inactive”. With `CC(=O)[C@@]1(O)CC[C@H]2[C@@H]3CCC4=CC(=O)CC[C@]4(C)C3(F)[C@@H](O)C[C@@]21C` (stereo not given in full) the Potency was “inactive”. In the case of `C=CCC1(C(C)CCC)C(=O)N=C(S)NC1=O` (stereo not given), the Potency is reported as “inactive”. With `NCC(O)c1cccc(O)c1` (stereo not given) the Potency was “inactive”. For `NCC[C@H](O)C(=O)N[C@@H]1C[C@H](N)[C@@H](O[C@H]2O[C@H](CN)[C@@H](O)[C@H](O)[C@H]2N)[C@H](O[C@@H]2O[C@H](CO)[C@@H](O)[C@H]2O)[C@H]1O`, the Potency was “inactive”. In the case of `N#CC1(N2CCCCC2)CCCCC1`, the Potency is reported as “inactive”. For `C[C@]12CCC(=O)C=C1C=C[C@@H]1[C@@H]2CC[C@@]2(C)[C@H]1CC[C@@]2(O)CCC(=O)O`, the Potency was “inactive”. In the case of `CN[C@@]1(c2ccccc2Cl)CCCCC1=O`, the Potency is reported as “inactive”. With `CCCCNC(C)(C)[P+](=O)O` the Potency was “inactive”. With `CN(C)CCCCCCN(C)C` (tested in a mixture with another compound) the Potency was “inactive”. With `C[C@H]1[C@H]2Cc3ccc(O)cc3[C@]1(C)CCN2CCc1ccccc1` the Potency was 27.1 µM (active). For `c1csc(C2(N3CCCCC3)CCCCC2)c1`, the Potency was “inactive”. For `C[C@H]1CC[C@]2(NC1)O[C@H]1C[C@H]3[C@@H]4CC[C@H]5C[C@@H](O)CC[C@]5(C)[C@H]4CC[C@]3(C)[C@H]1[C@@H]2C`, the Potency was 26.6 µM (active). For `O=[N+]([O-])c1cc(I)c(O)c(I)c1`, the Potency was 21.1 µM (active). With `Cc1ccccc1-n1c(C)nc2ccccc2c1=O` the Potency was “inactive”. For `CNC1(c2ccccc2Cl)CCCCC1=O` (stereo not given), the Potency was “inactive”. In the case of `CCC1(c2cnc[nH]2)Cc2ccccc2C1`, the Potency is reported as “inactive”. With `CCN(CC)/[N+]([O-])=N/O` the Potency was “inactive”. With `CN[C@]1(c2ccccc2Cl)CCCCC1=O` the Potency was “inactive”. With `CC(=O)[C@H]1CC[C@H]2[C@@H]3CC[C@@H]4C[C@H](O)CC[C@]4(C)[C@H]3CC[C@]12C` the Potency was 13.3 µM (active). In the case of `CO/C=C(/C(=O)OC)c1ccccc1Oc1cc(Oc2ccccc2C#N)ncn1`, the Potency is reported as 0.411 µM (active). With `CCC1(CC)C(=O)NC(=O)N(C)C1=O` the Potency was “inactive”. For `C/C=C(\CC)C(=O)NC(N)=O`, the Potency was “inactive”. With `CCC1C(C)=NN=C(c2ccc(OC)c(OC)c2)c2cc(OC)c(OC)cc21` (stereo not given) the Potency was “inactive”. For `CC(=O)Oc1ccc2c3c1O[C@H]1[C@@H](OC(C)=O)C=C[C@H]4[C@@H](C2)N(C)CC[C@@]341`, the Potency was “inactive”. With `C[C@]12C[C@H]3S[C@H]3C[C@@H]1CC[C@@H]1[C@@H]2CC[C@]2(C)[C@@H](O)CC[C@@H]12` the Potency was “inactive”. For `CN[C@H]1C[C@@H](N)[C@H](O)[C@@H](O[C@@H]2O[C@H](CO)[C@H](O)[C@@H]3OC4(O[C@H]23)O[C@H](C(N)CO)[C@H](O)[C@H](O)[C@H]4O)[C@@H]1O` (stereo not given in full), the Potency was 11.9 µM (active). For `COC(COC(N)=O)C1=C(N2CC2)C(=O)C(C)=C(N2CC2)C1=O` (stereo not given), the Potency was 0.168 µM (active). With `CCCC(C)C1(CC)C(=O)NC(=O)NC1=O` (stereo not given) the Potency was “inactive”. In the case of `[2H]C([2H])([2H])[C@H](N)Cc1ccccc1`, the Potency is reported as “inactive”. With `Cc1cccc(C(C)c2cnc[nH]2)c1C` (stereo not given) the Potency was “inactive”. With `CN(C)CCCCCCN(C)C` the Potency was “inactive”. For `C/C(=C\c1csc(C)n1)[C@@H]1C[C@@H]2O[C@]2(C)CCC[C@H](C)[C@H](O)[C@@H](C)C(=O)C(C)(C)[C@@H](O)CC(=O)O1`, the Potency was 0.0106 µM (active). For `C[C@]12CC[C@H]3[C@@H](CCC4=C(Cl)C(=O)CC[C@@]43C)[C@@H]1CC[C@@H]2O`, the Potency was 13.3 µM (active). In the case of `CCC(C)(S(=O)(=O)CC)S(=O)(=O)CC`, the Potency is reported as “inactive”. With `CCN(CC)CCO[C@H]1CC[C@@]2(C)C(=CC[C@@H]3[C@@H]2CC[C@]2(C)C(=O)CC[C@@H]32)C1` the Potency was 21.1 µM (active).
